# Active and inactive are the calls of the source. Unless noted, the rule behind the calls is not given here.
# Key:
# [1] = HepG2 liver cancer cell viability effects, profiling panel, resazurin fluorescence, 24 h, PK04 Diversity Set (AID 1172); details: higher = more signal
# [2] = basal S. cerevisiae growth modulation, no modifier, primary screen, OD600, strain BY4716, 24 h, basal condition (AID 1173); details: OD600, 24 h, higher = more signal, called active from +8 up or from −8 down
# [3] = MM1S myeloma cell viability, profiling panel, resazurin fluorescence, basal, 24 h, PK04 Diversity Set (AID 1174); details: higher = more signal, called active from +8 up or from −8 down;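 note: MM1S multiple myeloma cell line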
# [4] = molecular target: Dihydroorotate dehydrogenase (quinone), mitochondrial (Plasmodium falciparum (isolate 3D7)) (UniProt Q08210); assay: PfDHODH enzyme inhibitors, primary screen, biochemical, C-terminal His tag, absorbance 600 nm (AID 1175); details: DCIP absorbance 600 nm, higher = more signal, called active from +8 up or from −8 down;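 note: recombinant parasite enzyme with a five histidine tag at its C terminus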
# [5] = P. aeruginosa biofilm formation inhibitors, primary screen, strain PAO1, LB-PBS medium, absorbance 600 nm (AID 1176); details: P. aeruginosa PAO1 growth/biofilm, A600, 12 h; higher = more signal
# [6] = S. cerevisiae RM11-1a growth modifiers, primary screen, strain RM11-1a, OD600, basal, 24 h (AID 1177); details: OD600, 24 h, higher = more signal, called active from +8 up or from −8 down;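 note: cultures grown under basal conditions with no added stressor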
# [7] = E. coli acrAB mutant growth effects, primary screen, E. coli filamentation inducers, strain DRC39, OD650, 24 h (AID 1178); details: higher = more signal, called active from +8 up or from −8 down;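 note: growth measured as culture turbidity by optical density at 650 nm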
# [8] = E. coli acrAB mutant growth effects, primary screen, E. coli filamentation inducers, strain DRC39, OD650, 48 h (AID 1179);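 note: screen aims at cell division blockers that make cells filament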; details: E. coli DRC39 delta-acrAB growth, higher = more signal, called active from +8 up or from −8 down
# [9] = RPMI8226 myeloma cell viability, profiling panel, resazurin fluorescence, basal, 24 h, PK04 Diversity Set (AID 1180); details: higher = more signal;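 note: RPMI8826 multiple myeloma cell line at 5000 cells per well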
# [10] = molecular target: E3 ubiquitin-protein ligase XIAP (Homo sapiens) (UniProt P98170); assay: XIAP binders, primary screen, biophysical, small-molecule microarray, fluorescence 635 nm (AID 1181); details: small-molecule microarray binding, higher = more signal;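 note: score merges 667 nm emission and signal to noise over triplicate slides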
# [11] = system: XIP peptide (Xip251-270) binding; assay: small-molecule binders of XIP peptide, primary screen, biochemical, small-molecule microarray, fluorescence 635/667 nm, 0.1 µg/mL protein (AID 1182); details: fluorescent protein binding, 635 nm, higher = more signal, called active from +8 up or from −8 down
# XIP peptide (Xip251-270) = assay: small-molecule binders of XIP peptide, primary screen, biochemical, small-molecule microarray, fluorescence 635/667 nm, 0.5 µg/mL protein (AID 1183); details: small-molecule microarray binding, fluorescence 635 nm; higher = more signal
# [12] = Plasmodium falciparum growth inhibition, primary screen, strain 3D7, DAPI fluorescence, 100 nL (AID 1184);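 note: parasites grown inside human red blood cells in medium with human serum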; details: P. falciparum 3D7 growth, 3 d, higher = more signal
# [13] = molecular target: Homeobox protein Hox-A13 (Mus musculus) (UniProt Q62424); assay: inhibitors of HoxA13-DNA binding, primary screen, biochemical, fluorescence polarization, labeled oligonucleotide (AID 1185); details: 15 min, higher = more signal, called active from +8 up or from −8 down
# [14] = inhibitors of hydroxyurea-induced Chk1 phosphorylation, primary screen, imaging, HeLa, phospho-Chk1 antibody, percent positive cells (AID 1186); details: hydroxyurea-induced phospho-Chk1 immunofluorescence imaging, higher = more signal
# [15] = inhibitors of hydroxyurea-induced Chk1 phosphorylation, primary screen, imaging, HeLa, phospho-Chk1 nuclear intensity (AID 1187); details: hydroxyurea-induced phospho-Chk1 immunofluorescence imaging, higher = more signal
# Chain of E3 ubiquitin-protein ligase XIAP (Homo sapiens) (P98170 whole entry, looked up): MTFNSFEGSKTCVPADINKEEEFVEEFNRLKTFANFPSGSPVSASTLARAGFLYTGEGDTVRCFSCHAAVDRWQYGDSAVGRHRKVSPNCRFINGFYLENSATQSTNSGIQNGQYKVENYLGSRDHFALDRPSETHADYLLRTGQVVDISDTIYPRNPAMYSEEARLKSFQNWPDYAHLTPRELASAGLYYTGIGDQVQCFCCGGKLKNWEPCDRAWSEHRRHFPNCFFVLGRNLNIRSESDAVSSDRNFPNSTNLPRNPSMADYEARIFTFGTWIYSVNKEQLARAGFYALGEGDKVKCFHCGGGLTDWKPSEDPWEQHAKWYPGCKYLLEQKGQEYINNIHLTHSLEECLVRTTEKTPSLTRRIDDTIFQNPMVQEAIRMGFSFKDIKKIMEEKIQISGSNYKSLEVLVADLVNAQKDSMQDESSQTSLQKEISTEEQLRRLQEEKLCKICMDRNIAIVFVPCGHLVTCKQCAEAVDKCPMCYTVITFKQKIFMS
# Chain of Dihydroorotate dehydrogenase (quinone), mitochondrial (Plasmodium falciparum (isolate 3D7)) (Q08210 whole entry, looked up): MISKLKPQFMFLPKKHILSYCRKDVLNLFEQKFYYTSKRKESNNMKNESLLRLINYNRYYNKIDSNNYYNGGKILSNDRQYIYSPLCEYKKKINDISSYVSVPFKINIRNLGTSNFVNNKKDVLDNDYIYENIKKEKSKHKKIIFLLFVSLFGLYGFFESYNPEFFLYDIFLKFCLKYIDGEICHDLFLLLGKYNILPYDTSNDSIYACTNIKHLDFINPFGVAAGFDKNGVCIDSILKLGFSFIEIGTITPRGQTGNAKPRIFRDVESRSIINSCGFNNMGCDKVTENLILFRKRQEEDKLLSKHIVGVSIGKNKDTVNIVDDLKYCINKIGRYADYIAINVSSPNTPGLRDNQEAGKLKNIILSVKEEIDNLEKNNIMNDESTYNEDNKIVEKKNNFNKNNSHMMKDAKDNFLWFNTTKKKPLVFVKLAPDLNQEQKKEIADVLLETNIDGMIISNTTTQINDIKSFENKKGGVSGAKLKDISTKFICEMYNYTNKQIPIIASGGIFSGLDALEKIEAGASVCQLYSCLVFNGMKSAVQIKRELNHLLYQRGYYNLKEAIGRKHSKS
# Chain of Homeobox protein Hox-A13 (Mus musculus) (Q62424 whole entry, looked up): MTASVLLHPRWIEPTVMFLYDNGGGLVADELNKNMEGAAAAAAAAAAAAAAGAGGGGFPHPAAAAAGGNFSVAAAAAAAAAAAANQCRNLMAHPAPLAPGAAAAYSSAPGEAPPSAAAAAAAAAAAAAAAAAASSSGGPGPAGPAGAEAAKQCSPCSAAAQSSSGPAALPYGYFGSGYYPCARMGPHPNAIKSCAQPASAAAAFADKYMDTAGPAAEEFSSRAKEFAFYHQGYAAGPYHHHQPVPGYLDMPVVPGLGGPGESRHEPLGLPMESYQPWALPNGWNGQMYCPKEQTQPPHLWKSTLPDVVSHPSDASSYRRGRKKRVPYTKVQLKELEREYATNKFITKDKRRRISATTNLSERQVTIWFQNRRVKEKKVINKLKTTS
compound,measurement,setting,value
NCCCC[C@@H]1NC(=O)[C@H]2C[C@@H](C(=O)NCc3ccc(F)cc3)[C@@H](c3cccc(OCCO)c3)N2C1=O,z-score,[1],-1.49
same,z-score,[2],-0.956 (inactive)
same,z-score,[3],0.646 (inactive)
same,composite z-score,[4],0.22 (inactive)
same,z-score,[5],0.379 (inactive)
same,z-score,[6],1.57 (inactive)
same,z-score,[7],0.71 (inactive)
same,z-score,[8],0.896 (inactive)
same,z-score,[9],1.04
same,composite z-score,[10],-0.271
same,composite z-score,[11],0.752 (inactive)
same,composite z-score,XIP peptide (Xip251-270),0.837
same,z-score,[12],0.0979
same,z-score,[13],5.72 (inactive)
same,z-score,[14],-0.281 (inactive)
same,z-score,[15],-0.45 (inactive)
COCCCNC(=O)[C@@H]1c2ccccc2C(=O)N(Cc2cc(C(F)(F)F)cc(C(F)(F)F)c2)[C@H]1c1ccc(CO)cc1,z-score,[1],-0.249
same,z-score,[2],-0.65 (inactive)
same,z-score,[3],-0.0193 (inactive)
same,composite z-score,[4],0.721 (inactive)
same,z-score,[5],0.196 (inactive)
same,z-score,[6],-0.432 (inactive)
same,z-score,[7],0.153 (inactive)
same,z-score,[8],0.304 (inactive)
same,z-score,[9],0.431
same,composite z-score,[10],0.0871
same,composite z-score,[11],-0.313 (inactive)
same,composite z-score,XIP peptide (Xip251-270),-0.903
same,z-score,[12],-1.14
same,z-score,[13],-3.22 (inactive)
same,z-score,[14],-0.334 (inactive)
same,z-score,[15],-0.768 (inactive)
O=C1N(Cc2ccccc2)c2ccccc2[C@H]2OC(c3ccc(OCCCO)cc3)=N[C@@]12Cc1ccccc1,z-score,[1],-1.46
same,z-score,[2],-0.084 (inactive)
same,z-score,[3],-3.4 (inactive)
same,composite z-score,[4],0.983 (inactive)
same,z-score,[5],0.565 (inactive)
same,z-score,[6],2.15 (inactive)
same,z-score,[7],0.383 (inactive)
same,z-score,[8],-0.362 (inactive)
same,z-score,[9],-3.36
same,composite z-score,[10],0.0297
same,composite z-score,[11],0.447 (inactive)
same,composite z-score,XIP peptide (Xip251-270),0.821
same,z-score,[12],-2.41
same,z-score,[13],-2.4 (inactive)
same,z-score,[14],-0.335 (inactive)
same,z-score,[15],-0.59 (inactive)
C=C(CCCC)C(=O)CC[C@H](OC(=O)c1cccnc1)c1ccc(CO)o1,z-score,[1],-0.476
same,z-score,[2],-1.58 (inactive)
same,z-score,[3],-0.464 (inactive)
same,composite z-score,[4],-0.826 (inactive)
same,z-score,[5],1.45 (inactive)
same,z-score,[6],-0.497 (inactive)
same,z-score,[7],-0.47 (inactive)
same,z-score,[8],-0.34 (inactive)
same,z-score,[9],-0.643
same,composite z-score,[10],0.0343
same,composite z-score,[11],0.437 (inactive)
same,composite z-score,XIP peptide (Xip251-270),0.769
same,z-score,[12],-0.198
same,z-score,[13],-5.27 (inactive)
same,z-score,[14],0.242 (inactive)
same,z-score,[15],0.136 (inactive)
C=CC[C@@]1(C(=O)O)N=C(c2ccc(OCCCO)cc2)O[C@@H]1c1ccccc1CN=[N+]=[N-],z-score,[1],0.793
same,z-score,[2],-2.58 (inactive)
same,z-score,[3],0.747 (inactive)
same,composite z-score,[4],-0.0013 (inactive)
same,z-score,[5],-0.043 (inactive)
same,z-score,[6],-0.534 (inactive)
same,z-score,[7],0.8 (inactive)
same,z-score,[8],0.302 (inactive)
same,z-score,[9],1.1
same,composite z-score,[10],0.565
same,composite z-score,[11],-0.207 (inactive)
same,composite z-score,XIP peptide (Xip251-270),0.563
same,z-score,[12],-1.34
same,z-score,[13],-6.29 (inactive)
same,z-score,[14],-0.222 (inactive)
same,z-score,[15],-0.0145 (inactive)
CC(C)(C)OC(=O)CC[C@]1(C(N)=O)N=C(c2ccc(OCCCO)cc2)O[C@H]1c1ccccc1CN=[N+]=[N-],z-score,[1],0.0283
same,z-score,[2],0.632 (inactive)
same,z-score,[3],0.455 (inactive)
same,composite z-score,[4],0.369 (inactive)
same,z-score,[5],-0.568 (inactive)
same,z-score,[6],1.55 (inactive)
same,z-score,[7],2.09 (inactive)
same,z-score,[8],0.64 (inactive)
same,z-score,[9],0.282
same,composite z-score,[10],0.108
same,composite z-score,[11],-0.226 (inactive)
same,composite z-score,XIP peptide (Xip251-270),0.819
same,z-score,[12],-0.176
same,z-score,[13],-4.12 (inactive)
same,z-score,[14],-0.198 (inactive)
same,z-score,[15],0.0796 (inactive)
Cc1ccc(S[C@]2(C(=O)NCC(F)(F)F)CC(=O)N(C3CCCCC3)[C@@H]2c2ccc(CO)cc2)cc1,z-score,[1],-0.473
same,z-score,[2],-0.0396 (inactive)
same,z-score,[3],0.273 (inactive)
same,composite z-score,[4],-1.41 (inactive)
same,z-score,[5],0.0309 (inactive)
same,z-score,[6],0.309 (inactive)
same,z-score,[7],0.457 (inactive)
same,z-score,[8],1.01 (inactive)
same,z-score,[9],0.149
same,composite z-score,[10],-0.155
same,composite z-score,[11],0.23 (inactive)
same,composite z-score,XIP peptide (Xip251-270),0.201
same,z-score,[12],-0.703
same,z-score,[13],-3.04 (inactive)
same,z-score,[14],-0.418 (inactive)
same,z-score,[15],-0.25 (inactive)
CC(C)(C)OC(=O)CC[C@]1(C(=O)N2CCOCC2)N=C(c2ccc(OCCCO)cc2)O[C@H]1c1ccccc1CN=[N+]=[N-],z-score,[1],0.125
same,z-score,[2],-0.0255 (inactive)
same,z-score,[3],-0.362 (inactive)
same,composite z-score,[4],-0.0668 (inactive)
same,z-score,[5],1.78 (inactive)
same,z-score,[6],-0.459 (inactive)
same,z-score,[7],0.565 (inactive)
same,z-score,[8],0.088 (inactive)
same,z-score,[9],0.0933
same,composite z-score,[10],0.0159
same,composite z-score,[11],0.518 (inactive)
same,composite z-score,XIP peptide (Xip251-270),0.792
same,z-score,[12],-1.79
same,z-score,[13],-6.05 (inactive)
same,z-score,[14],-0.0845 (inactive)
same,z-score,[15],-0.314 (inactive)
CCCCCN1CC=CC23O[C@@H]4C=CCOC(=O)[C@@H]4[C@H]2C(=O)N(CCCCCO)[C@@H]3C1=O (some centres undefined),z-score,[1],0.773
same,z-score,[2],-0.284 (inactive)
same,z-score,[3],-0.295 (inactive)
same,composite z-score,[4],-1.09 (inactive)
same,z-score,[5],0.441 (inactive)
same,z-score,[6],-0.196 (inactive)
same,z-score,[7],-0.151 (inactive)
same,z-score,[8],-0.352 (inactive)
same,z-score,[9],0.0715
same,composite z-score,[10],-0.244
same,composite z-score,[11],0.213 (inactive)
same,composite z-score,XIP peptide (Xip251-270),-0.228
same,z-score,[12],-0.423
same,z-score,[13],-3.88 (inactive)
same,z-score,[14],-0.845 (inactive)
same,z-score,[15],-0.498 (inactive)
